Data taken from PubChem BioAssay (NCATS).
Inconclusive results are not listed. Calls of active or inactive are those of the source. Unless noted, calls come from the whole dose curve; as a rule, active = well fitted curve in either direction with a large enough effect (not every such curve was filed as active); inconclusive = small, poorly fitted or top-dose-only effect, or another doubt; inactive = flat fitted curve, though single readings scatter.

Assays:
[1] = AP1 Signaling Pathway (AID 357); settings: ME-180 AP-1-bla reporter, EGF-induced, beta-lactamase ratio, 5 h; at 17.2 µM (top of the series) unless noted; note: % is set by controls: 0 for no effect and ±100 for the full control effect
How it was run: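 A ratiometric CCF4 readout (405 nm excitation; 460 and 530 nm emission) quantified AP-1-driven beta-lactamase in ME-180 cells after 5 h with compound and EC50 EGF; AC50 values were derived for activators and inhibitors.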

[2] = NFAT Signaling Pathway (AID 444); settings: Jurkat NFAT-bla M1, carbachol, beta-lactamase ratio, 5 h; at 17.2 µM (top of the series) unless noted;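 note: carbachol stimulus at about its EC50 of 1 µM final; % is set by controls: 0 for no effect and ±100 for the full control effect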
How it was run: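 Jurkat cells with NFAT-driven β-lactamase reporter and co-expressed M1 receptor, stimulated with carbachol (final 1 uM, ~EC50), compound titration, 5 h at 37 °C. CCF4 loaded 1 h at RT; 460/530 nm ratio gave %activity and AC50.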

[3] = target: Glucocorticoid receptor (Homo sapiens) (UniProt P04150); experiment: GR-GFP Redistribution (AID 450;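 active = compounds whose dose series gives a full or clear partial fitted curve of increased nuclear translocation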; note: potency is the fitted concentration of half-maximal effect); settings: U2OS GR-GFP nuclear translocation, laser cytometry, 2 h
[4] = Stat Signaling Pathway (AID 446);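 note: ME-180 cervical cancer cells given 40 pM IL-6 alongside compound; SIE-controlled beta-lactamase reporter measured as 460/530 nm FRET emission ratio; % is set by controls: 0 for no effect and ±100 for the full control effect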
How it was run: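 FRET read-out (405 nm excitation, 460/530 nm emission) of a beta-lactamase reporter under a STAT-inducible element in ME-180 cervical carcinoma cells. Cells with compound receive 40 pM IL-6 for 5 h. Values are normalised to AC90 stimulation and AC90 JAK-inhibitor controls.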

[5] = qHTS Assay for Identification of Small Molecule Agonists for Hypoxia Response Element Signaling Pathway (AID 914; active = well fitted activation curve with a large enough effect in the signal ratio, with a control signal flat, not every such curve was filed as active; the % refers to the signal ratio; note: % of control where 0% means no effect); settings: ME-180 HRE-bla reporter, beta-lactamase ratio, CoCl2, 17 h; activation: hits give high values
How it was run: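 ME-180 cells carrying an HRE-driven beta-lactamase reporter were treated with compounds in a titration series plus an EC50 level of CoCl2 for 17 h at 37 degrees Celsius; CCF4 readout as the 460nm/530nm ratio gave AC50 values.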

[6] = target: Glucocorticoid receptor (Homo sapiens) (UniProt P04150); experiment: GR-EFC Redistribution (AID 451; calls by dose curve; note: potency is the fitted concentration of half-maximal effect); settings: CHO-K1 GR-EFC translocation, beta-gal luminescence, 2 h
How it was run: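 CHO-K1 cells expressing nuclear EA and GR-ED fragments of b-gal; compounds titrated up to 46 uM final, 2 h at 37 C. GR nuclear translocation read as complemented b-gal luminescence after 1 h RT detection.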

[7] = target: Mitogen-activated protein kinase 10 (Mus musculus) (UniProt Q61831); experiment: JNK3 AlphaScreen Assay (AID 530);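 note: kinase came from lysate of stimulated human HepG2 cells; signal reports phosphorylation of biotinylated GST-cJun 1-79 at Ser73 with 10 µM ATP; % is set by controls: 0 for no effect and ±100 for the full control effect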
How it was run: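 Activity was read by AlphaScreen after JNK3-containing HepG2 lysate (cytokine pre-activated) phosphorylated biotinylated GST-cJun with 10 uM ATP at room temperature. Phospho-Ser73 cJun antibody with Protein-A acceptor beads provided detection.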

[8] = target: 3',5'-cyclic-AMP phosphodiesterase 4B (Homo sapiens) (UniProt Q07343); experiment: qHTS Assay for Inhibitors of PDE-IV (AID 607; active = well fitted activation curve with a large enough effect in the main read-out, with a control signal flat, not every such curve was filed as active; note: % of control where 0% means no effect)
How it was run: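 Cell-based read-out of cAMP via a modified cyclic nucleotide-gated channel and membrane potential dye (535/590 nm) in HEK293 cells expressing PDE4 endogenously. Compounds tested up to 22.9 uM final; 100 uM RO 20-1724 reference.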

[9] = target: Guanine nucleotide-binding protein G(i) subunit alpha-1 (Homo sapiens) (UniProt P63096); experiment: qHTS Assay for Inhibitors of RGS12 GoLoco Motif Activity (Green Fluorophore) (AID 879; active = well fitted curve in the direction sought with a large enough effect; an effect the other way counts as inactive or inconclusive;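 note: 0% = labeled peptide with Gαi1 and full inhibition = labeled peptide alone without protein; negative values mean loss of peptide binding seen as reduced polarization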)
How it was run: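 A drop in FITC polarization marked displacement of the FITC-tagged RGS12 GoLoco peptide (10 nM) from Gαi1 (50 nM). Compounds were incubated 10 min at room temperature in Tris pH 7.5 buffer containing 150 mM NaCl, 0.1 mM GDP and 0.05% NP40; unlabeled peptide titration served as control.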

[10] = qHTS Assay for Identification of Small Molecule Antagonists for NFkB Signaling Pathway (AID 895; active = well fitted inhibition curve with a large enough effect in the signal ratio, with a control signal flat, not every such curve was filed as active; the % refers to the signal ratio; note: % is set by controls: 0 for no effect and ±100 for the full control effect)
How it was run: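 ME-180 NFkB-bla cells (beta-lactamase under NFkB response element), plated overnight, treated with compound then 10 pM TNF alpha (about EC50) for 5 hrs at 37 C. LiveBLAzer FRET read at 460/530 nm emission, 405 nm excitation.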

[11] = target: Muscarinic acetylcholine receptor M1 (Rattus norvegicus) (UniProt P08482); experiment: qHTS Assay for Antagonists of Acetylcholine Muscarinic M1 Receptor: Measurement of IP-One Response (AID 944; active = well fitted curve in the direction sought with a large enough effect; an effect the other way counts as inactive or inconclusive; note: nearly all actives have a fitted effect of over 75% in size)
How it was run: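 IP1 accumulation measured via TR-FRET between d2-IP1 and Eu-cryptate anti-IP1 antibody after carbachol (200 nM, EC80) stimulation for 30 min; rat M1-transfected CHO cells received compound 10 min before agonist.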

[12] = target: Pyruvate kinase PKM (Homo sapiens) (UniProt P14618); experiment: qHTS Assay for Activators of Human Muscle Pyruvate Kinase (AID 954; active = well fitted curve in the direction sought with a large enough effect, not every such curve was filed as active;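 note: 0% = uninhibited enzyme and -100% = no enzyme or full thiadiazolimine inhibition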)
How it was run: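 ATP production by PKM2 detected via luciferase luminescence after 1 h room-temperature reaction (0.1 nM enzyme, PEP at Km 0.5 mM, ADP 0.1 mM, pH 7.2 imidazole buffer). Inhibition scaled to no-enzyme control; activation referenced to 0.3 nM enzyme wells.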

[13] = target: Alpha-galactosidase (Coffea arabica) (UniProt Q42656); experiment: Counterscreen for Glucocerebrosidase Inhibitors: qHTS Assay for Coffee Bean alpha-Galactosidase at pH 4.5 (AID 957; active = well fitted curve in the direction sought with a large enough effect; an effect the other way counts as inactive or inconclusive;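 note: plate controls were enzyme alone for no effect and no enzyme for full effect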)
How it was run: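 Fluorogenic qHTS at pH 4.5 (citrate buffer with Tween-20): 2 nM enzyme, 80 uM 4-MU-alpha-galactoside substrate, compound titrated 0.7 nM to 77 uM, 20 min room temperature. Glycine/NaOH stop; 4-MU read Ex 365/Em 440; Hill-equation AC50 against no-enzyme and enzyme controls.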

[14] = target: Alpha-galactosidase A (Homo sapiens) (UniProt P06280); experiment: Counterscreen for Glucocerebrosidase Inhibitors: qHTS Assay for Human alpha-Galactosidase at pH 4.5 (AID 992; active = well fitted curve in the direction sought with a large enough effect; an effect the other way counts as inactive or inconclusive; note: 0% is about no effect)
How it was run: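 Fluorogenic 1536-well qHTS at pH 4.5 (citrate, Tween-20): 2 nM enzyme, 80 uM 4-MU-alpha-galactoside, 20 min room temperature, NaOH/glycine stop. Titration 0.7 nM to 77 uM, data normalized to no-enzyme and full-activity controls, Hill-fitted AC50.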

[15] = target: alpha-glucosidase (Oryza sativa, rice) (UniProt Q653V4); experiment: Counterscreen for Glucocerebrosidase Inhibitors: qHTS Assay for Rice alpha-Glucosidase at pH 5.0 (AID 997; active = well fitted curve in the direction sought with a large enough effect; an effect the other way counts as inactive or inconclusive;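 note: 0% = full activity with enzyme and -100% = basal without enzyme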)
How it was run: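 Endpoint fluorogenic assay at pH 5.0: compounds (0.7 nM to 77 uM) titrated against 4 nM rice enzyme and 400 uM 4-MU-alpha-glucoside for 20 min at room temperature; NaOH/glycine stop, read ex 365/em 440 nm, Hill-fitted AC50.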

[16] = target: Alpha-galactosidase (Coffea arabica) (UniProt Q42656); experiment: Counterscreen for Glucocerebrosidase Inhibitors: qHTS Assay for Coffee Bean alpha-Galactosidase at pH 5.9 (AID 998; active = well fitted curve in the direction sought with a large enough effect; an effect the other way counts as inactive or inconclusive;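 note: plate controls were uninhibited enzyme for no effect and no-enzyme basal signal for full effect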)
How it was run: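 Enzyme 2 nM + cpd (0.7 nM–77 uM titration) + 4-MU-alpha-Gal 80 uM, pH 5.9 citrate/Tween-20, RT 20 min, NaOH/glycine stop pH 10, fluor 365/440. Normalized to no-enzyme and full-activity controls; Hill-fit AC50.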

[17] = target: Cytochrome P450 2D6 (Homo sapiens) (UniProt P10635); experiment: qHTS Assay for Inhibitors and Substrates of Cytochrome P450 2D6 (AID 891; active = well fitted curve in the direction sought with a large enough effect; an effect the other way counts as inactive or inconclusive; note: potency is the fitted concentration of half-maximal effect; nearly all actives have a fitted effect of over 60% in size)
How it was run: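 Luminescent read-out of luciferin formed by 5 nM human CYP2D6 demethylating 30 uM Luciferin-ME EGE (Km level) over 60 min at room temperature after NADPH regeneration addition. Data normalized to full inhibition by 1.43 uM quinidine.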

[18] = qHTS Assay for Identification of Small Molecule Agonists for Thrombopoietin (TPO) Signaling Pathway (AID 917; active = well fitted curve in the direction sought with a large enough effect; an effect the other way counts as inactive or inconclusive; note: % is set by controls: 0 for no effect and ±100 for the full control effect)
How it was run: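 Human TPO receptor–transfected Ba/F3 cells (murine, IL-3-dependent) in IL-3-deficient medium; compounds plus TPO at EC50, 26 pM final; 24 hrs, 37 C; GpIIb-luciferase luminescence after 10 min RT detection.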

[19] = target: Muscarinic acetylcholine receptor M1 (Rattus norvegicus) (UniProt P08482); experiment: qHTS Assay for Antagonists of Acetylcholine Muscarinic M1 Receptor: Kinetic Measurement of Intracellular Calcium Response (AID 943; active = well fitted curve in the direction sought with a large enough effect; an effect the other way counts as inactive or inconclusive;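 note: Fluo-4 calcium signal as peak divided by basal fluorescence over 4 min; nearly all actives have a fitted effect of over 75% in size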)
How it was run: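 Antagonism measured as reduction of carbachol-evoked (EC80, 100 nM final) calcium flux in rat M1-CHO cells after 10 min compound exposure. Fluo-4 signal read kinetically; ratio of maximal to basal fluorescence.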

Alpha-galactosidase (Coffea arabica), sequence (Q42656 whole entry, looked up): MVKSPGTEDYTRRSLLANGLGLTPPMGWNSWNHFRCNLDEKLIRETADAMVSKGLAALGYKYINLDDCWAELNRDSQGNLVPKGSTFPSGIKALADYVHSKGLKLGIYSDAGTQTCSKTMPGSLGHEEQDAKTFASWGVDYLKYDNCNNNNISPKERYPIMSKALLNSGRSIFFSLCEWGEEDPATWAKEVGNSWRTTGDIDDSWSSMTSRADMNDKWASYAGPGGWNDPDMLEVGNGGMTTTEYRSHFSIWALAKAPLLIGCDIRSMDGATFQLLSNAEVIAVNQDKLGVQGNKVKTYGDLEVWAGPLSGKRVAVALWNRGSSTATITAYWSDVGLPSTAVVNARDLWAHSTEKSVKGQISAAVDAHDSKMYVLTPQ
Glucocorticoid receptor (Homo sapiens), sequence (P04150 whole entry, looked up, the tested form may be a part): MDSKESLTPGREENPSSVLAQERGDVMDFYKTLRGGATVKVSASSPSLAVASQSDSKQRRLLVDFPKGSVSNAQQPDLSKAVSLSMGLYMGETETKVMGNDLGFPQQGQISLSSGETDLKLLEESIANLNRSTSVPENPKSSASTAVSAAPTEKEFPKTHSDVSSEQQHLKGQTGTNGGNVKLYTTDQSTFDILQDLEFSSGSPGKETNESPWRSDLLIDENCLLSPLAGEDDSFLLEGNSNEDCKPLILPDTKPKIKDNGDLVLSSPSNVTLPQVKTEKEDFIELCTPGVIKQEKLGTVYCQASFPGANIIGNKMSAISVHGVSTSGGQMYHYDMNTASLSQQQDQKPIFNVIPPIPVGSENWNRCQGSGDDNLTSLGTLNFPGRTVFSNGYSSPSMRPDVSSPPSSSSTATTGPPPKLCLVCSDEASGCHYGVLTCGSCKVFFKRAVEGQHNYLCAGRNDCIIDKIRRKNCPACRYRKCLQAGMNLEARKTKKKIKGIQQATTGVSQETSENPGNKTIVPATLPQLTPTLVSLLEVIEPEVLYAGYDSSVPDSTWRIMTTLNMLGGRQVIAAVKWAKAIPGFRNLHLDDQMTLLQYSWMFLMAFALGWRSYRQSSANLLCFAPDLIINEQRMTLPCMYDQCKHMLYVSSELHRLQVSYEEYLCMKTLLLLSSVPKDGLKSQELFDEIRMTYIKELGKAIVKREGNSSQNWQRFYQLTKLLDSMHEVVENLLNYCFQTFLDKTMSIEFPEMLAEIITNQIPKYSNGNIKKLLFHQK
Alpha-galactosidase A (Homo sapiens), sequence (P06280 whole entry, looked up): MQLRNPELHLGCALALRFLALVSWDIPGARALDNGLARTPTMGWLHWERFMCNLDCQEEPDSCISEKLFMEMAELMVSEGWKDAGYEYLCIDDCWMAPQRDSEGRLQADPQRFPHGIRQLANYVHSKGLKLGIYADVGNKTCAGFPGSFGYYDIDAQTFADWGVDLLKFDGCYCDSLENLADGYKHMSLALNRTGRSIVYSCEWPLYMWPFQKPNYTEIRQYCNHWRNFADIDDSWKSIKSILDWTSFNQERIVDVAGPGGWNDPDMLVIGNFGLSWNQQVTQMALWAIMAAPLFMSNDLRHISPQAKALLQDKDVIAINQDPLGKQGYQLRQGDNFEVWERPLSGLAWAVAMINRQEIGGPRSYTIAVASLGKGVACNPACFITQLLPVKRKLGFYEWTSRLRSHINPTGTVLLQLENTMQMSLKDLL
Muscarinic acetylcholine receptor M1 (Rattus norvegicus), sequence (P08482 whole entry, looked up): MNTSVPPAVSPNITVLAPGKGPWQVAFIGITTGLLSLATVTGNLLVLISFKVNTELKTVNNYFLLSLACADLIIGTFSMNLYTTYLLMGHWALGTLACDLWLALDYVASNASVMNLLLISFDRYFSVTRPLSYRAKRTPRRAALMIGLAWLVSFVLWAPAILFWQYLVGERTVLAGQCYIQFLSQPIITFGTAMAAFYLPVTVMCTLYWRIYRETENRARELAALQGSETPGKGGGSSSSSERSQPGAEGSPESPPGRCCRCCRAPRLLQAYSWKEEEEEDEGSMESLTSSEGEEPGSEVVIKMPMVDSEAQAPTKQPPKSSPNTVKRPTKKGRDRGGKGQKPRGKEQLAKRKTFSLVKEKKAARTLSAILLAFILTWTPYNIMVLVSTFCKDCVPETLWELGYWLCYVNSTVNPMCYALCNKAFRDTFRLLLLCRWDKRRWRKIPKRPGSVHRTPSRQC
Guanine nucleotide-binding protein G(i) subunit alpha-1 (Homo sapiens), sequence (P63096 whole entry, looked up): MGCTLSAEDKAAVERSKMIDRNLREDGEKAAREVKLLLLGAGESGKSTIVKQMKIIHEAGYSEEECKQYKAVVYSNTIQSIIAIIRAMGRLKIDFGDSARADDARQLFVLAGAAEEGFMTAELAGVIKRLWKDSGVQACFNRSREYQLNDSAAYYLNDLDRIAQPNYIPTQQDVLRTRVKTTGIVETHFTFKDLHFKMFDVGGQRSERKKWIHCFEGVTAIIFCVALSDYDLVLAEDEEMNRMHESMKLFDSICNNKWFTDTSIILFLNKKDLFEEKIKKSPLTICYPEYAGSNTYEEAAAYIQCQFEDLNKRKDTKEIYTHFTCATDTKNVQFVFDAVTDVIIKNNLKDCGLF
Pyruvate kinase PKM (Homo sapiens), sequence (P14618 whole entry, looked up): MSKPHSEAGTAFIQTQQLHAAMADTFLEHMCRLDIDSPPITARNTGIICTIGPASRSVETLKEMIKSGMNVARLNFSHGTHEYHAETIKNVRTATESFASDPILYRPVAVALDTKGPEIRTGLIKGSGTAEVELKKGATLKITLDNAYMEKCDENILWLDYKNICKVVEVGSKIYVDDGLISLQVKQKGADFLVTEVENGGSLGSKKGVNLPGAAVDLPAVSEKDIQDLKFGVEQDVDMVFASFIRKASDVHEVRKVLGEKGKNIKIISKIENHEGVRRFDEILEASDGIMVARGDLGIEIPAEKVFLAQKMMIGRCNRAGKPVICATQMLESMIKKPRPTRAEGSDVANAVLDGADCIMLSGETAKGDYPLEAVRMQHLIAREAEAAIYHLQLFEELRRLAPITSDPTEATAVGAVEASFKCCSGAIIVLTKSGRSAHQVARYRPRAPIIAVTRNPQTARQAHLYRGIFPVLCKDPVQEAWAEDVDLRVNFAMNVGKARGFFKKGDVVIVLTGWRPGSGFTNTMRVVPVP
3',5'-cyclic-AMP phosphodiesterase 4B (Homo sapiens), sequence (Q07343 whole entry, looked up): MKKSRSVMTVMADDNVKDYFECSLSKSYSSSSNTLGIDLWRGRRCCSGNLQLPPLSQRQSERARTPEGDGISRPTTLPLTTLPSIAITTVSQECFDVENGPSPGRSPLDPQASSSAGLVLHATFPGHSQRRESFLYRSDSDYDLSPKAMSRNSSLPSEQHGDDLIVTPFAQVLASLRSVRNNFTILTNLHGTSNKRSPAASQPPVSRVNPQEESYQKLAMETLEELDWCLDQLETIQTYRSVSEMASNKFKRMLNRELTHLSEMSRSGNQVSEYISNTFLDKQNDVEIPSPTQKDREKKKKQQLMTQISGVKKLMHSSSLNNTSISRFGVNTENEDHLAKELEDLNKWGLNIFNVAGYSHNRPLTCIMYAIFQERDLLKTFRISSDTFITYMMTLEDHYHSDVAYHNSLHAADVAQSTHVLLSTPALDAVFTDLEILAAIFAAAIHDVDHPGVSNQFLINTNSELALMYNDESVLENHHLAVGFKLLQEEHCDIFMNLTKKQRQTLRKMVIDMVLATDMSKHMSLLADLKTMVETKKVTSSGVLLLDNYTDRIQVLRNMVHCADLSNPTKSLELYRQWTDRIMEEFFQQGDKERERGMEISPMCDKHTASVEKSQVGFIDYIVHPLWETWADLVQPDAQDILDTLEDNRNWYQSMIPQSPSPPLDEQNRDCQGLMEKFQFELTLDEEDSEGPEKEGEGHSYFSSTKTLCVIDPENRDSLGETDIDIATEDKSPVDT
Cytochrome P450 2D6 (Homo sapiens), sequence (P10635 whole entry, looked up): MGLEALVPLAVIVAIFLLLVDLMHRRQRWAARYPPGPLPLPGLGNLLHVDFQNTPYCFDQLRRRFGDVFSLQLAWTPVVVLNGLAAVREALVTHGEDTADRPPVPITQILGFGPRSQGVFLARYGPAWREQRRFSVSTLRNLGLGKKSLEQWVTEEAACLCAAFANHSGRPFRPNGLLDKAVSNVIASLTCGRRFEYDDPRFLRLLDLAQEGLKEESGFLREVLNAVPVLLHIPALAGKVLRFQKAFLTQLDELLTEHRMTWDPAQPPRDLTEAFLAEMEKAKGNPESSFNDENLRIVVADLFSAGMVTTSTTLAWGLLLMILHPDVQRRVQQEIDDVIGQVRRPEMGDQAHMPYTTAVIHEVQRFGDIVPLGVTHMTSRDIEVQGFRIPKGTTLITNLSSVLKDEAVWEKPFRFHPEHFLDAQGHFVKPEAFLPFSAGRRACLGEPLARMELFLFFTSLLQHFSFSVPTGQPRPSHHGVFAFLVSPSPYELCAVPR

COC(=O)C(O)(c1ccc(NC(=O)c2ccco2)c(OC)c1)C(F)(F)F (configuration not stated)
inactive: activity change, negative = inhibition [1] -12.5% | activity change, negative = inhibition [2] 4.31% | Potency [3] > 20.6 µM

CN(C)CCOC(=O)c1cn(Cc2ccccc2)c2ccccc12
inactive: activity change, negative = inhibition [1] 16% | outcome [4] | Potency [3] > 20.6 µM

O=c1[nH]c(=O)n(Cc2ccccc2)c(O)c1C=NCCN1CCOCC1
inactive: activity change, negative = inhibition [1] 1.24% | outcome [4] | Potency [3] > 20.6 µM

CC1(C)CC(n2[nH]c(=O)c3c2NC(=O)CSC3c2ccccc2)CCO1 (configuration not stated)
inactive: activity change, negative = inhibition [1] 0.712% | activity change, negative = inhibition [2] -1.52% | outcome [4] | Potency [3] > 20.6 µM | activation [5] 18.8%

CN1C[C@@H](CNC(=O)OCc2ccccc2)C[C@H]2c3cccc4c3c(cn4C)C[C@@H]21
inactive: activity change, negative = inhibition [1] 29.6% [at 38 µM] | activity change, negative = inhibition [2] 0.446% [at 38 µM] | outcome [4] | Potency [3] > 46 µM | Potency [6] > 46 µM | outcome [7]

Cc1ccc(C)c(C2(O)CC(C)N(C)CC2C)c1 (configuration not stated)
inactive: activity change, negative = inhibition [1] 22.9% | outcome [4] | Potency [3] > 20.6 µM

Oc1ccc2c3c1O[C@@H]1[C@@H](O)CC[C@]4(O)[C@H](C2)N(CC2CCC2)CC[C@@]314
inactive: activity change, negative = inhibition [1] 2.34% [at 38 µM] | activity change, negative = inhibition [2] 2.45% [at 38 µM] | outcome [4] | Potency [3] > 46 µM | Potency [6] > 46 µM | outcome [7] | outcome [8] | Potency [9] | Potency [10] | Potency [11] | outcome [12] | outcome [13] | outcome [14] | outcome [15] | outcome [16]

COc1ccc2c(c1)[C@]13CCCC[C@@H]1[C@H](C2)N(C)CC3
active: Potency [17] 2.51 µM
inactive: activity change, negative = inhibition [1] 12% [at 38 µM] | activity change, negative = inhibition [2] -11.7% [at 38 µM] | outcome [4] | Potency [3] > 46 µM | Potency [6] > 46 µM | outcome [8] | Potency [9] | outcome [12] | outcome [13] | outcome [14] | outcome [15] | outcome [16]

CCN1C[C@]2(C)CC[C@@H](O)[C@]34[C@@H]5CC6[C@@H](OC)C[C@@](O)([C@H]5[C@@H]6O)[C@@H](C[C@@H]23)[C@H]14
inactive: activity change, negative = inhibition [1] 5.54% [at 38 µM] | activity change, negative = inhibition [2] 6.29% [at 38 µM] | outcome [4] | Potency [3] > 46 µM | Potency [6] > 46 µM | outcome [8] | Potency [9] | Potency [10] | outcome [18] | Potency [19] | Potency [11] | outcome [12] | outcome [13] | outcome [14] | outcome [15] | outcome [16]
